Assay outcomes deposited in PubChem by several laboratories.
Most compounds without a hit are left out; they make up all but 2.2% or so of the library.
HIF act – HIF pathway transcriptional activation | U2OS HRE-luciferase reporter, luminescence; normalized: DMSO 0%, desferrioxamine 100% | activation, % at 7.5 µM (by protocol) | 300,000 tested, 0.32% active;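 active means mean activation of at least 10% of the iron chelator positive control signal, with at least half of replicates also reaching 10%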
CHT allo act – human CHT allosteric activation; B-score at 10 µM; Q9GZV3; AID 488977; 310,000 tested, 0.49% active; CHT-expressing cells, membrane potential dye, choline EC20; active compounds read high; LV-AA mutant CHT in HEK293 cells;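 active means initial fluorescence not abnormally high and integrated response B-score, plate-corrected, over 3 SD above library mean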
Target sequence (Q9GZV3 whole entry, looked up): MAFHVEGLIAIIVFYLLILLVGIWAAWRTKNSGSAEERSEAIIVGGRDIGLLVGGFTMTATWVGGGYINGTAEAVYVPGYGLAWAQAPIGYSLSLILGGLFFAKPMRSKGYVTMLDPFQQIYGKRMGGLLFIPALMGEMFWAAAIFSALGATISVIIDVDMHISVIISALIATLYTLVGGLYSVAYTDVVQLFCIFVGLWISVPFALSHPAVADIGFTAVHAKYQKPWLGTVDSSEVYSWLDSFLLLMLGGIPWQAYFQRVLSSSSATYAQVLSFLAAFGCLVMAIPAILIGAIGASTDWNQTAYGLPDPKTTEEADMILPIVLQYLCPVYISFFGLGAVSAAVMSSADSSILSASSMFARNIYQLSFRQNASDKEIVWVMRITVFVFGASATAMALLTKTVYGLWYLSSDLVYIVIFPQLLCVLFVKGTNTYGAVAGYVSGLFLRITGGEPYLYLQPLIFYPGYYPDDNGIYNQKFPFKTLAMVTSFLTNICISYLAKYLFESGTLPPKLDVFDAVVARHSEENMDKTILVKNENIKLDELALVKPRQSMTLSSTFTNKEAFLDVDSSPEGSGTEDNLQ
AI-2 QS mod – modulates the Vibrio harveyi AI-2 quorum sensing system. Vibrio harveyi JMH597 AI-2 luminescence/OD600 ratio, 9 h; active compounds read low; strain lacks LuxN and CqsS sensors; 0 = neutral-control median. activity change, % at 7.5 µM. 300,000 tested, 0.4% active; in the data active means activity change below about -75%, passing the limit was not always enough;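 further: luminescence divided by OD600 gain over 9 h not by final OD600 alone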
Platelet DG rel – platelet dense granule release activity; 300,000 tested, 0.22% active; human platelet-rich plasma, SFLLRN dense granule ATP release, luminescence; inhibition, %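 (compounds screened at 7.5 µM in platelet-rich plasma)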; AID 1663;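 active means mean replicate score, as percent of positive control, at or above 50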
CHT block – inhibits the human high affinity choline transporter. Q9GZV3. CHT-expressing cells, membrane potential dye, choline response; active compounds read low. B-score at 10 µM. 310,000 tested, 0.86% active. AID 488975;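 active means B-score over 3 SD under the library average, and starting fluorescence ratio not unusually high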;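 further: choline stimulus applied at its EC90 after an EC20 pre-addition; B-score computed on integrated fluorescence ratio after choline addition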
VLA-4 inh – inhibition in a human VLA-4 binding assay. P13612. VLA-4 expressing cells, ligand binding flow cytometry. inhibition, % (about 7 µM as worked out from the volumes in the protocol). 330,000 tested, 0.2% active. AID 2557; in the data active means inhibition above about 50%
CHT activ conf – confirmation of human choline transporter (CHT) activators; shares compounds with CHT allo act; CHT-expressing cells, membrane potential dye fluorescence (FDSS); % of choline EC20–EC90 response window; HEK293 expressing CHT LV-AA mutant; choline added at its EC20; activation, % at 10 µM; 2,500 tested, 91% active; AID 504833;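 active means primary screen active, with duplicate mean activation above negative control mean plus 3 SD, cut at about 11% in these data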
HEK293 MP dye – counter-screen for CHT activators: effect in parental HEK293 cells. shares compounds with CHT allo act. membrane potential dye fluorescence (FDSS); measured after EC20 choline addition. ratio readout change at 10 µM, hits read low. 2,500 tested, 62% active. AID 623908;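 active means duplicate-averaged ratio beyond 3 SD from buffer wells, up or down, though filed actives are nearly all decreases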
Starred values were filed as active, the others as inactive; i = inactive; · = not tested or not shown.

SMILES | HIF act | CHT allo act | AI-2 QS mod | Platelet DG rel | CHT block | VLA-4 inh | CHT activ conf | HEK293 MP dye
Cc1cc(C)n(-c2nc3ccccc3nc2N2CCCCCC2)n1 | -1 | i | 1 | -6 | i | 2 | 17* | i
O=C(COc1ccc([N+](=O)[O-])cc1)Nc1ccncc1 | 0 | i | 1 | 2 | i | 12 | 45* | -48*
CCNc1c(N)c(=O)oc2ccccc12 | 0 | i | 8 | 3 | i | 1 | · | ·
CC(C)CSc1nsc(N)n1 | 1 | i | 28 | 1 | i | 12 | 27* | i
O=C(CCN1C(=O)/C(=C\c2ccccc2)SC1=S)NNC(=O)c1ccccc1O | 0 | i | 17 | -6 | i | 13 | · | ·
CC1CCN(CCc2nc3cc(NS(=O)(=O)c4ccc(F)cc4)ccc3n2C)CC1 | 0 | i | 15 | -1 | i | 32 | · | ·
CCOc1ccc(Nc2cc(C)nc3ccc(C)cc23)cc1 | -1 | i | 15 | 0 | i | 2 | 35* | -47*
CCC(=O)N1CCN(c2cc(N3CCN(C)CC3)c(F)cc2[N+](=O)[O-])CC1 | 0 | 8* | 9 | 9 | i | 24 | 57* | -58*
O=C1N(Cc2cccc(Cl)c2)C[C@@H]2C[C@@H](c3cccn3-c3ccccn3)N3CCC[C@@]123 | -1 | 7.1* | 16 | 3 | i | 2 | 53* | i
CN1C(=O)C(O)(C2COC(C)(C)CC2=O)c2cc(Br)ccc21 (stereo not drawn) | 0 | 6.8* | 10 | -4 | i | -14 | 8 | i
CC[n+]1ccc(C[n+]2ccccc2)c2ccccc21 | · | 11* | · | · | i | 8 | 85* | -87*
COc1ccc(CNC(=O)CSc2cccc3cccnc23)cc1 | 1 | i | 25 | -3 | i | 7 | · | ·
CN(C)c1cc(NC(=O)CN2CCOCC2)c2ccccc2n1 | 0 | 6.7* | 14 | 1 | i | 7 | 33* | -45*
Cc1cc(N2CCN(C)CC2)nc(N2CCOCC2)n1 | 0 | 8.4* | 7 | 2 | i | -2 | 45* | -91*
CC1=NN(c2nc3ccccc3[nH]2)C(=O)/C1=C/N(C)C | · | i | 17 | · | i | 24 | 46* | -33*
COc1ccccc1NC(=O)CON=C(N)CC(=O)NC1CCCCC1 | · | · | · | · | · | -183 | · | ·
Cc1ccc(OCC(=O)NCCCNC(=O)c2ccc(C)nc2)cc1 | 0 | i | 32 | 16 | i | 7 | · | ·
Cc1nsc2nc3c(F)c(F)c(F)c(F)c3cc12 | -1 | i | 7 | 8 | i | 1 | · | ·
O=C(c1cscn1)N1CCCC(N2CCN(c3ccc(F)cc3)CC2)C1 (stereo not drawn) | 1 | i | 10 | 2 | i | -1 | · | ·
O=C1c2cnc3ncnn3c2CC2c3ccccc3CCN12 (stereo not drawn) | 0 | i | 16 | 1 | i | 7 | 21* | -27*
Cc1[nH]n(-c2cccc3ccccc23)c(=O)c1/C=N/NC(=O)c1cccc([N+](=O)[O-])c1 | 0 | i | 6 | 7 | i | 4 | · | ·
O=C(c1ccc(CS(=O)Cc2ccc(Cl)cc2)o1)N1CCN(c2cccc(Cl)c2)CC1 (stereo not drawn) | -1 | i | 49 | -12 | i | 4 | · | ·
Cc1cc(C)n2nc(C(=O)Nc3cccnc3)nc2n1 | 0 | 8.7* | 5 | 3 | i | -7 | 47* | -48*
